Measurements: PubChem BioAssay (NCI)
About 83,000 compounds went through this panel and 20% of them were active in at least one assay; those are over-represented in the sample as a whole.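 Single-concentration screen, 48 h exposure, 96-well plates. Endpoint: percent growth. Below 10 = active.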 A number with no mark means an inactive call. Calls of active or inactive are those of the source.

Legend:
Assay in all cases: NCI-60 one-dose screen, 48 h (100 = growth as untreated, 0 = no growth, -100 = all killed)
Details in all cases: 10 µM
[1] = system: NCI-H23 lung
[2] = system: NCI-H226 lung
[3] = system: NCI-H322M lung
[4] = system: NCI-H460 lung
[5] = system: A549/ATCC NSCLC
[6] = system: 786-0 renal
[7] = system: COLO 205 colon
[8] = system: HOP-92 NSCLC
[9] = system: NCI-H522 lung
[10] = system: HOP-62 NSCLC

## CSc1ccc(-c2cc(-c3ccc(NC(=O)CCCN4CCCC4)cc3)nc(-c3ccc(NC(=O)CCCN4CCCC4)cc3)c2)cc1
[1]
  growth: 92.8%
[2]
  growth: 81.9%
[3]
  growth: 94.8%
[4]
  growth: 32.1%
[5]
  growth: 46.2%
[6]
  growth: 80.7%
[7]
  growth: 82.6%

## Cc1ccc(-c2c3c(N)nc(-c4cccnc4)nc3nc3c2c(C)nn3-c2ccccc2)cc1
[1]
  growth: 97.9%
[2]
  growth: 52.2%
[3]
  growth: 76.8%
[4]
  growth: 85%
[8]
  growth: 46.5%
[5]
  growth: 68.4%
[6]
  growth: 80.9%
[7]
  growth: 83.6%

## CCCCC/C=C/C/C=C/CCCCCCCC1=NC(C)(C)CN1C(C)C
[1]
  growth: 20.7%
[2]
  growth: 86.5%
[3]
  growth: 108%
[4]
  growth: -32.3% (active)
[6]
  growth: 62.4%
[7]
  growth: -87.2% (active)

## C=C1CCC2(C#N)[C@H]3[C@H](CC[C@@H]2C)[C@@H](C)C[C@@H](CC(C)(C)NC(=O)CN2CCC2=O)[C@H]13 (stereo not given in full)
[1]
  growth: 60.3%
[2]
  growth: 60.6%
[3]
  growth: 96.1%
[4]
  growth: 52.1%
[9]
  growth: 46.6%
[5]
  growth: 67.3%
[7]
  growth: 54%

## CC(=O)Nc1cc2c(cc1Cl)Cc1cc(Cl)ccc1-2
[1]
  growth: 77.1%
[2]
  growth: 83%
[3]
  growth: 96%
[4]
  growth: 95.9%
[9]
  growth: 79.6%
[6]
  growth: 112%
[7]
  growth: 105%

## C=CCSC(CC)(CC)C(=O)NC
[1]
  growth: 99.4%
[2]
  growth: 97.8%
[10]
  growth: 102%
[4]
  growth: 103%
[8]
  growth: 106%
[9]
  growth: 86.5%
[5]
  growth: 94.9%
[6]
  growth: 104%

## C1CN(CC2CCC(CN3CCOCC3)O2)CCO1 (stereo not given)
[1]
  growth: 98.6%
[2]
  growth: 107%
[10]
  growth: 95.1%
[4]
  growth: 110%
[8]
  growth: 120%
[9]
  growth: 66.2%
[5]
  growth: 96.9%
[6]
  growth: 99.7%

## CCOC(=O)C(C)(c1ccccc1)c1ccccc1
[1]
  growth: 106%
[2]
  growth: 100%
[10]
  growth: 95%
[4]
  growth: 106%
[8]
  growth: 98.6%
[9]
  growth: 94.8%
[5]
  growth: 92.9%
[6]
  growth: 119%
[7]
  growth: 120%

## COc1cc(-c2csc(NC(=O)Nc3ccc(Cl)c(C(F)(F)F)c3)n2)cc(OC)c1OC
[1]
  growth: 1.27% (active)
[2]
  growth: -6.43% (active)
[10]
  growth: -23.8% (active)
[4]
  growth: 2.24% (active)
[8]
  growth: -35.4% (active)
[9]
  growth: -25.4% (active)
[5]
  growth: 0.191% (active)
[6]
  growth: -12.4% (active)
[7]
  growth: -58.1% (active)

## CCCCCCCCCCOC(c1ccccc1)c1ccccc1
[1]
  growth: 83%
[2]
  growth: 85.5%
[10]
  growth: 87.8%
[4]
  growth: 101%
[8]
  growth: 103%
[9]
  growth: 75.8%
[5]
  growth: 83.6%
[6]
  growth: 98%
[7]
  growth: 104%

## CC1CCCC(C(=O)O)C1C(=O)O (stereo not given)
[1]
  growth: 98.1%
[2]
  growth: 96.7%
[10]
  growth: 87.7%
[4]
  growth: 104%
[8]
  growth: 86.1%
[9]
  growth: 80.8%
[5]
  growth: 78.3%
[6]
  growth: 94%
[7]
  growth: 102%

## CCN1CCN(CCC(=O)Nc2cccc(-n3cc(-c4ccncc4)c(-c4ccc(Cl)c(OC)c4)n3)c2)CC1
[1]
  growth: 32.2%
[2]
  growth: 65%
[10]
  growth: 37.7%
[4]
  growth: 6.94% (active)
[8]
  growth: 6.07% (active)
[9]
  growth: -23.2% (active)
[5]
  growth: 8.56% (active)
[6]
  growth: -47.6% (active)
[7]
  growth: -69.3% (active)

## COc1ccc(/C(C#N)=C/c2ccccc2OC)cc1
[1]
  growth: 41.7%
[2]
  growth: 64.8%
[10]
  growth: 44.7%
[4]
  growth: 20.9%
[8]
  growth: 74.4%
[9]
  growth: 5.02% (active)
[5]
  growth: 36.2%
[6]
  growth: 52.4%

## COc1cc(C2CC(c3ccccc3)=NN2C(C)=O)cc(OC)c1OC (stereo not given)
[1]
  growth: 64.1%
[2]
  growth: 82.1%
[10]
  growth: 68.2%
[4]
  growth: 15.5%
[8]
  growth: 76.1%
[9]
  growth: 7.46% (active)
[5]
  growth: 54.7%
[6]
  growth: 62.2%
[7]
  growth: 35.3%

## CNC(=O)c1cc(Oc2ccc3c(c2)sc2nc(-c4ccc(NC(=O)Nc5ccc(Cl)c(C(F)(F)F)c5)cc4)cn23)ccn1
[1]
  growth: 84.7%
[2]
  growth: 101%
[10]
  growth: 79.1%
[4]
  growth: 92.5%
[8]
  growth: 88.6%
[9]
  growth: 59%
[5]
  growth: 79.8%
[6]
  growth: 72.6%

## Cc1nn(-c2ccc(-c3ccc(OC(F)(F)F)cc3)cc2)c2nc(Cc3ccccc3)nc(N)c12
[1]
  growth: 64.9%
[2]
  growth: 42.5%
[10]
  growth: 45.9%
[4]
  growth: 3.39% (active)
[8]
  growth: 59%
[9]
  growth: 73.7%
[5]
  growth: 16.7%
[6]
  growth: 5.79% (active)

## COc1ccc(-c2csc(NC(=O)c3ccc(Cc4n[nH]c(=O)c5cccnc45)cc3)n2)cc1
[1]
  growth: 80.4%
[2]
  growth: 71.4%
[10]
  growth: 92%
[4]
  growth: 97.4%
[8]
  growth: 75.3%
[9]
  growth: 80.7%
[5]
  growth: 101%
[6]
  growth: 99.2%
[7]
  growth: 110%

## Oc1ccc(/C=N/N=C2c3ccccc3-c3ccccc32)c(O)c1
[1]
  growth: 70.2%
[2]
  growth: 60.5%
[10]
  growth: 82.3%
[4]
  growth: 83.2%
[8]
  growth: 79.5%
[9]
  growth: 74.5%
[5]
  growth: 54.8%
[6]
  growth: 80.4%
[7]
  growth: 88%

## S=c1cnc2ccccc2[nH]1
[1]
  growth: 98.4%
[2]
  growth: 107%
[10]
  growth: 93.3%
[4]
  growth: 96.3%
[8]
  growth: 79.4%
[9]
  growth: 95.5%
[5]
  growth: 93.5%
[6]
  growth: 98.9%
[7]
  growth: 95%

## Cc1cc(Br)nnc1Br
[1]
  growth: 106%
[2]
  growth: 87.2%
[10]
  growth: 91.8%
[4]
  growth: 117%
[8]
  growth: 128%
[9]
  growth: 110%
[5]
  growth: 109%
[6]
  growth: 104%

## Cc1ccc2nc(Cl)c(-c3nc4ccccc4o3)cc2c1
[1]
  growth: 77.6%
[2]
  growth: 90.7%
[10]
  growth: 92.7%
[4]
  growth: 106%
[8]
  growth: 83%
[9]
  growth: 90.3%
[5]
  growth: 99.6%
[6]
  growth: 99.5%
[7]
  growth: 89.5%

## O=C(NCCCNS(=O)(=O)c1ccc(Cl)cc1)Nc1ccc(-n2cc(-c3ccncc3)c(-c3ccc(Cl)c(O)c3)n2)cc1
[1]
  growth: 42%
[2]
  growth: 41%
[10]
  growth: 76.4%
[4]
  growth: 13.7%
[8]
  growth: 37.3%
[9]
  growth: 40.6%
[5]
  growth: 28.4%
[6]
  growth: 1.59% (active)
[7]
  growth: 16.4%

## O=C(Nc1nc(-c2ccccc2)nc2c1sc(=S)n2-c1ccccc1)C(F)(F)F
[1]
  growth: 89.9%
[2]
  growth: 90.3%
[10]
  growth: 101%
[4]
  growth: 99.3%
[8]
  growth: 81.4%
[9]
  growth: 86.6%
[5]
  growth: 74.9%
[6]
  growth: 98.9%

## CC(C)(C)OC(=O)N1CCc2c(sc3ncnc(N/N=C/c4ccc(Br)cc4)c23)C1
[1]
  growth: 71.8%
[2]
  growth: 79%
[10]
  growth: 69%
[4]
  growth: 39.6%
[8]
  growth: 94.4%
[9]
  growth: 35.6%
[5]
  growth: 50.2%
[6]
  growth: 76.5%
[7]
  growth: 41%

## Cc1ccc(S(=O)(=O)N/N=C2\CCCc3ccccc32)cc1
[1]
  growth: 87.1%
[2]
  growth: 90.9%
[10]
  growth: 108%
[4]
  growth: 96.7%
[8]
  growth: 99.5%
[9]
  growth: 103%
[5]
  growth: 101%
[6]
  growth: 116%

## O=C(CCCSc1nc(-c2ccccc2)cc(-c2ccc(Cl)cc2)n1)NO
[1]
  growth: 9.38% (active)
[2]
  growth: 10.6%
[10]
  growth: 12.5%
[4]
  growth: -9.81% (active)
[8]
  growth: 32.9%
[9]
  growth: 7.31% (active)
[5]
  growth: 5.6% (active)
[6]
  growth: 9.83% (active)
[7]
  growth: 10.1%

## C=C(C)[C@@H]1CC[C@]2(COCCC#N)CC[C@]3(C)[C@H](CC[C@@H]4[C@@]5(C)Cc6c([nH]c7ccccc67)C(C)(C)[C@@H]5CC[C@]43C)[C@@H]12
[1]
  growth: 90.6%
[2]
  growth: 94.5%
[10]
  growth: 105%
[4]
  growth: 84.9%
[8]
  growth: 107%
[9]
  growth: 87%
[5]
  growth: 99.8%
[6]
  growth: 101%

## O=C(O)c1cc([N+](=O)[O-])ccc1Oc1ccccc1
[1]
  growth: 101%
[2]
  growth: 98.6%
[10]
  growth: 101%
[4]
  growth: 105%
[8]
  growth: 65.8%
[9]
  growth: 97.1%
[5]
  growth: 99.7%
[6]
  growth: 104%
[7]
  growth: 104%

## COc1ccc2nc3cc(Cl)ccc3c(N)c2c1
[1]
  growth: -93.9% (active)
[2]
  growth: 36.7%
[10]
  growth: -94.3% (active)
[4]
  growth: -75.2% (active)
[8]
  growth: 91.3%
[9]
  growth: -75.8% (active)
[5]
  growth: -73% (active)
[6]
  growth: -98.9% (active)
[7]
  growth: -87.6% (active)

## CNS(=O)(=O)Oc1ccc(-c2ccc3occc3c2)cc1
[1]
  growth: 95.1%
[2]
  growth: 93.8%
[10]
  growth: 102%
[4]
  growth: 104%
[8]
  growth: 91.8%
[9]
  growth: 84%
[5]
  growth: 93.3%
[6]
  growth: 99.1%
[7]
  growth: 111%

## COc1cc(C(=O)/C=C/c2c[nH]c3ccccc23)cc(OC)c1OC
[1]
  growth: 16.1%
[2]
  growth: 55.6%
[10]
  growth: 41.1%
[4]
  growth: 8.04% (active)
[8]
  growth: 39.2%
[9]
  growth: -27% (active)
[5]
  growth: 17.7%
[6]
  growth: 12.2%
[7]
  growth: -65.1% (active)
